# Only a selection was taken, and hits are over-represented in it overall.
# Tg IFNy HTS – inhibitors of Toxoplasma gondii growth with IFN-gamma; activity change, negative = inhibition, % (no concentration beside the values); Toxoplasma gondii growth in IFN-gamma-treated host cells; active compounds read low; 69,000 compounds, 3.8% hits; AID 1259416; in the data active = activity change below about -70%, passing the limit was not always enough;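 also: host cells are HeLa cells infected with Toxoplasma gondii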
# Hits are given with their value; – = inactive; ! = a repeat was not active.
SMILES,Tg IFNy HTS
O=C(C[C@H]1CC[C@@H]2[C@H](COC[C@@H](O)CN2C(=O)c2cnccn2)O1)N1CCN(c2ccccc2)CC1,–
CC1CCN(S(=O)(=O)c2ccc3c(c2)CCC(=O)N3CC(=O)Nc2ccc(C(C)C)cc2)CC1,-72.9
COc1ccc(S(=O)(=O)Nc2ccc3c(c2)C(=O)N([C@H](C)CO)C[C@@H](C)[C@@H](CN(C)S(=O)(=O)c2ccc(Cl)cc2)OCCCC[C@H](C)O3)cc1,-117.2
COc1ccc(-c2nc(NCC3CCN(Cc4ccc(C)cc4)CC3)c3ccccc3n2)cc1,–
Cc1onc(-c2c(F)cccc2Cl)c1-c1nnc(-c2ccc(C(F)(F)F)cc2)o1,-98.9
Cc1ccc(S(=O)(=O)NCCc2csc(-c3ccc(F)cc3)n2)cc1,–
CC1(C)CC[C@]2(C(=O)O)CC[C@]3(C)C(=CCC4[C@@]5(C)CC[C@H](O)[C@@](C)(CO)C5CC[C@]43C)C2C1 (some centres undefined),–
CC1CC(N(C(=O)c2ccc3c(c2)OCO3)c2ccccc2)c2ccccc2N1 (centres undefined),-96
COc1cccc(-c2nc3c(s2)CN(S(=O)(=O)c2cc(C)c(C)cc2C)CC3)c1,–
O=S1(=O)Cc2cnc(NCC3CC3)nc2[C@H]2CN(Cc3ccc(F)cc3)C[C@@H]21,–
CCCNC(=O)c1cc2ccc(-c3ccc(C(F)(F)F)cc3)cn2c1-c1cocn1,–
CC1CCN(CC(C)(C)NC(=O)c2cc(-c3ccncc3)c3cnccc3n2)CC1,–
CN(C)S(=O)(=O)c1ccc2c(c1)cc(C(=O)NC1CCCC1)n2Cc1ccncc1,–
CC(C)c1cc(N2CCOC(C(F)(F)F)C2)nc(C(F)(F)F)n1 (centres undefined),-81.3
Clc1ccc(CSc2nc(NCc3ccccc3)c3ccccc3n2)cc1,-71.8
Cc1cc(C(=O)N2CCc3onc(-c4ccc(C(F)(F)F)cc4)c3C2)no1,–
CCSc1ncc(C2CC(=O)Nc3c2c(C)nn3Cc2ccccc2)cn1 (centres undefined),–
Cc1cccc(=O)n1CCCNC(=O)c1ccccc1C1CCNC1 (centres undefined),–
N#Cc1c(=O)[nH]c(O)c2c(=N)oc3ccc(Cl)cc3c12,–
Cc1n[nH]c(C)c1C(=O)N1CCC(c2n[nH]c(=O)n2-c2ccccc2)CC1,–
CC[C@@H]1C(=O)N(C)c2cnc(Nc3ccc(C(=O)NC4CCC(N5CCN(CC6CC6)CC5)CC4)cc3OC)nc2N1C(C)C (some centres undefined),–
COc1cc(Nc2nc(SCc3ccc(C(C)(C)C)cc3)nc3ccccc23)cc(OC)c1,–
Cc1ccc(S(=O)(=O)N(C)c2cncc(C(=O)N3CCCCCC3)c2)cc1,–
COc1ccccc1/C=C/CN1CCNC(C(=O)N2CCCC2)C1 (centres undefined),–
COc1ccc(N2CCC(N(CCN3CCOCC3)C(=O)c3ccccn3)CC2)cc1,–
SMILES,Tg IFNy HTS
Cc1c(S(=O)(=O)N2CCN(c3nsc4ccccc34)CC2)cnn1C(F)F,–
CCOc1ccc2nc(SCC(=O)c3ccc(F)cc3)sc2c1,-79
CC(=O)Oc1cc2oc(=O)cc(C)c2cc1OC(C)=O,–
COc1ccc(C)cc1NC(=O)Nc1ccc(-c2nc(-c3cc(C)ccc3C)co2)cc1,-72
N#C[C@H]1[C@@H](c2ccc(-c3cccc(F)c3)cc2)[C@H](CO)N1C(=O)NC1CCCC1,–
COc1ccc2c3c(n(C)c2c1)[C@H](CO)NCC31CCN(C(=O)c2ccc(F)cc2)CC1,–
Cn1cnnc1Sc1ccc(CN2CCCC(C(=O)c3ccc(Cl)cc3)C2)o1 (centres undefined),–
C[C@H](CO)N1C[C@H](C)[C@@H](CN(C)C(=O)Nc2ccccc2F)Oc2cc(Br)ccc2S1(=O)=O,–
CCCN1CCN(CCCNC(=O)C2=C(C)C(=O)OC23CCN(S(C)(=O)=O)CC3)CC1,–
N#Cc1ccc(OCc2c(Cl)sc3ccc(Cl)cc23)cc1,–
O=C(c1cccnc1Oc1ccccc1)N1CCN(C2c3ccccc3-c3ccccc32)CC1,–
COc1ccc(CCN2C(=O)N(C)C(=O)C23CCN(Cc2ccccc2C(F)(F)F)CC3)cc1,–
COc1cccc(CNC(=O)c2nc3c(o2)CN(C(=O)c2cccc(F)c2)C3)c1,–
Cc1ccc(C(=O)CC(C(=O)O)n2cncn2)cc1 (centres undefined),–
O=C1c2cccnc2CN1C1COC2(CCCC2)C1 (centres undefined),–
CCc1nc(OCC(=O)Nc2ccccc2C(=O)OC)c2ccccc2n1,–
CCOC(=O)c1sc2sc(C(=O)OCC)c(-c3ccco3)c2c1N,–
CN1CCN(C2=Nc3cc(Cl)ccc3Nc3ccccc32)CC1,-94.9!
CN(C)S(=O)(=O)N1CCC2OCCCC2(COc2ccccn2)C1 (centres undefined),–
O=C1NCC2(CCCN(C(=O)CCn3cnc4ccccc4c3=O)C2)O1 (centres undefined),–
CCC(=O)Nc1c(C)ccc2nsnc12,–
O=C(Cn1c(=O)cc(-c2nc(C3CC3)no2)c2ccccc21)NCCC1=CCCCC1,-84
CC12CCC3c4ccc(OC(=O)c5ccccc5)cc4CCC3C1CCC2O (centres undefined),–
O=C(NCCc1csc(-c2cccc(F)c2)n1)C(=O)Nc1ccc2c(c1)OCCO2,–
C[C@]12CCC3C(CC=C4C[C@@H](O)CC[C@@]43C)C1CCC2[C@]1(C)CCC(=O)O1 (some centres undefined),–
SMILES,Tg IFNy HTS
Cc1ccc(-c2nnc(-c3nc(NCCCN4CCc5ccccc5C4)c4ccccc4n3)o2)cc1,-118
CCOc1ccc(-c2nc3c(s2)CN(S(=O)(=O)c2ccc(F)cc2)CC3)cc1,–
CCOc1ccc(C2c3[nH]c4ccccc4c3CCN2C(=O)c2cccc(F)c2)cc1 (centres undefined),-112.8
Cc1noc(C)c1S(=O)(=O)N(C)C[C@@H]1OCCCC[C@@H](C)Oc2ccc(NC(=O)CCC(F)(F)F)cc2C(=O)N([C@@H](C)CO)C[C@H]1C,–
Cc1nc2c(Cl)cc(Cl)cc2c2nc(N)nn12,-92
O=C(Nc1cc(Cl)cc(Cl)c1O)c1c(O)c(Cl)cc(Cl)c1Cl,–
COCCNC(=O)C[C@H]1CC[C@H]2[C@H](COc3ccc(NC(=O)Nc4cccc(F)c4)cc3C(=O)N2C)O1,–
CCc1cccc2c(CC(=O)Nc3n[nH]c(-c4cccs4)c3C)c(C)[nH]c12,–
O=c1cc(-c2ccccc2)oc2cc(O)c(O)c(O)c12,-77!
O=C(NCc1ccco1)C1=NOC2(CCN(Cc3ccc(Cl)c(F)c3)C2)C1 (centres undefined),–
COCCNC(=O)C[C@H]1C[C@@H]2CN(c3cc(OC)ncn3)C[C@H]2O1,–
Fc1cccc(F)c1CSc1ccccc1C1=NCCCN1,–
CCS(=O)(=O)N1CCC(C(=O)NCCc2csc(-c3cccs3)n2)CC1,–
COc1cc(C)nc(OCCNC(=O)COc2ccc(Cl)cc2C)n1,–
C[C@H](c1ccc(F)cc1)n1c(C2CCC2)n[nH]c1=O,–
CCOc1ccc(Cc2nccc3cc(OCC)c(OCC)cc23)cc1OCC,-83.0
COCCNC(=O)Cn1nc(C)c2sc(-c3ccccc3)nc2c1=O,–
O=C(Cn1ncc2c(N3CCCC3)ncnc21)NCc1ccc(Br)cc1,–
COc1ccc(-c2nc3c(s2)CN(S(=O)(=O)c2ccc(C)cc2)CC3)cc1,-76
CCOCC12CCCOC1CCN(C(=O)c1ccncc1)C2 (centres undefined),–
